Screening results from PubChem.
SMN2 splice enh – increases expression of the SMN2 splice variant | HEK293 SMN2-luciferase splicing reporter, luminescence, 30-36 h | Potency, µM (doses to about 46.1 µM), for the others: at the highest dose activity change, positive = activation, actives largely listed as activators | 210,000 compounds, 2.8% hits; further: % of control where 0% means no effect; nearly all actives have a fitted effect of over 55% in size
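HEK293 cells carry an SMN2 minigene-luciferase reporter in which exon 7 inclusion puts luciferase in frame. Cells were seeded at 2000 cells/well, attached for 10-12 hours, then exposed to compounds for 30-36 hours at 37C before ONE-Glo luminescence.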
NPC1 promoter act – activators of NPC1 promoter. Huh7 NPC1 promoter luciferase reporter, 24 h. Potency, µM (highest dose often 9.22 µM), without a hit: at the top dose activation, hits mostly activators. 320,000 compounds, 2.4% hits. AID 485313; further: % of control where 0% means no effect; nearly all actives have a fitted effect of over 60% in size
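Huh7 cells stably carrying NPC1 promoter–luciferase, plated in Opti-MEM with 10% FBS for 2 h, were exposed to compound in DMSO for 24 h at 37 °C; luciferase reagent was added for 10 min and luminescence read.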
ELG1 genotoxic – genotoxicity induction in ELG1-luciferase HEK293T cells. HEK293T ELG1-luciferase reporter, luminescence, 16 h. Potency, µM (top dose mostly 46 µM), inactives show at the top dose activity change, positive = activation, actives largely listed as activators. 330,000 compounds, 1.3% hits. AID 504466; further: % of control where 0% means no effect; nearly all actives have a fitted effect of over 60% in size
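Luminescence read-out: rising ELG1-luciferase signal, reflecting elevated ELG1 protein under genetic stress, flags genotoxic compounds. Cells were treated for 16 hr at 37 °C before ONE-Glo detection.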
Rab9 prom act – activators of Rab9 promoter; Huh7 Rab9 promoter-luciferase reporter, luminescence, 24 h; 320,000 compounds, 2.8% hits; Potency, µM (highest dose often 9.22 µM), inactives show at the top dose activation, negative = inhibition, usual class: activators; further: % of control where 0% means no effect; nearly all actives have a fitted effect of over 60% in size
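Promoter activation is measured as luciferase luminescence in Huh7 cells stably transfected with a Rab9 promoter–luciferase construct, following 24 h compound exposure at 37 °C and 10 min reagent incubation at ambient temperature.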
FLuc modulator – counter-screen for miR-21 project: firefly luciferase inhibitors or activators; purified FLuc, Km substrates, luminescence inhibition; Potency, µM (doses to about 57.5 µM), without a hit: at the top dose activity change, negative = inhibition, usual class: inhibitors; 360,000 compounds, 6.9% hits;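 further: plate controls were vehicle for no effect and reference inhibitor for full effect; nearly all actives have a fitted effect of over 55% in size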
Target sequence (P08659 whole entry, looked up): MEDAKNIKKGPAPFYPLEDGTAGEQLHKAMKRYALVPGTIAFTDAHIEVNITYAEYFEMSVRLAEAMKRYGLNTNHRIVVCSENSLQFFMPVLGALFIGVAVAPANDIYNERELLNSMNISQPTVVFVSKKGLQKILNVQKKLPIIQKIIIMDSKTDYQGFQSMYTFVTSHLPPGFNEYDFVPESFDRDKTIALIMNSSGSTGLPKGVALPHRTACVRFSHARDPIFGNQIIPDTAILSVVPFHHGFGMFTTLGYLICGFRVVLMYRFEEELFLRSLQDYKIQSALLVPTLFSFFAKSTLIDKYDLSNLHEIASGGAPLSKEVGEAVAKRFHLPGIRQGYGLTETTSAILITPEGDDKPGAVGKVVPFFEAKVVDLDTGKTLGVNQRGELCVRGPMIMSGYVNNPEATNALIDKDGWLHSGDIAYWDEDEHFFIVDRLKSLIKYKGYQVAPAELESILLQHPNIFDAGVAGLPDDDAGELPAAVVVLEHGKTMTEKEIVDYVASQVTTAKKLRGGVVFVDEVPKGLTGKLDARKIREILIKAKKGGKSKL
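Purified P. pyralis luciferase, 10 nM final, with Km-level 10 uM D-luciferin and 10 uM ATP in 50 mM Tris acetate pH 7.5, 10 mM Mg acetate, 0.01% Tween-20, 0.05% BSA; 6-point qHTS titration about 60 µM downward; luminescence read.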
ELG1 repair inh – blocks ELG1-dependent DNA repair in HEK293T cells. HEK293T ELG1-luciferase reporter, luminescence, 16 h; DNA damage induced by 5-fluorouridine. Potency, µM (titrated, usually from 46.1 µM), for the others: at the top dose activity change, negative = inhibition, hits mostly inhibitors. 330,000 compounds, 2.3% hits. AID 504467; further: on the % scale 0 is the no-effect control and ±100 the full control effect; nearly all actives have a fitted effect of over 55% in size
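Luminescence from the luciferase reporter, measured 30 min after ONE-Glo reagent at room temperature, was the read-out. Beforehand, 2,000 cells per well were exposed for 16 hr at 37 °C to 5-fluorouridine together with compound or vehicle.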
Numbers without * were called inactive; ? = inconclusive; / = no result shown; [ ] = dose if it differs, or a comment. In the library only some 9.3% were active in any assay of this set; here they are far more common. The call rests on the fitted dose curve; in most records, active means well fitted curve in the direction sought with a large enough effect; inconclusive means small, poorly fitted or top-dose-only effect, or another doubt; inactive means no such curve, though single readings can be large; an effect the other way counts as inactive or inconclusive. Potency means the concentration at half of the fitted maximal effect.

SMILES | SMN2 splice enh | NPC1 promoter act | ELG1 genotoxic | Rab9 prom act | FLuc modulator | ELG1 repair inh
Clc1ccc(-c2cc(CN3CCCCC3)no2)cc1Cl | / | 22% | 10% | 23% | 19µM* | ?
Cc1cc(OCC(=O)N2CCOCC2)ccc1[N+](=O)[O-] | / | 3.2µM* | ? | 2.8µM* | 24µM* | ?
O=C1NC[C@H](c2ccccc2)N(CCC23CC4CC(CC(C4)C2)C3)C1=O | / | -1% | 3% | 0% | 3% | -1%
CS(=O)(=O)c1ccc2nc(NC(=O)C3COc4ccccc4O3)sc2c1 (centres undefined) | / | 26% | 6% | 22% | 11µM* | ?
CCn1c(SCC(=O)Nc2oc(-c3ccccc3)c(-c3ccccc3)c2C#N)nnc1-c1ccco1 | -37% | -2% | -8% | 2% | 4% | -1%
COC(=O)c1c(N)n(-c2ccc(OC)c(OC)c2)c2nc3ccccc3nc12 | 0% | / | / | / | 4% | /
COc1ccc(Cl)cc1NS(=O)(=O)N1CCOCC1 | / | 2% | 0% | -8% | 4% | 9%
Cc1nc(Nc2ccccc2F)c2oc3ccccc3c2n1 | / | 20% | 4% | -5% | ? | 29%
COc1ccc(-c2cn3cc(Cl)ccc3n2)cc1OC | 11µM* | 16% | ? | ? | 7.6µM* | ?
COc1cc2ccccc2cc1C(=O)Nc1nccs1 | / | 3.2µM* | 12% | ? | 8.5µM* | ?
O=C1N[C@@H](c2ccccc2)COC(=O)[C@@H](Cc2ccc(F)cc2)C/C=C\C[C@@H]1CC(=O)N(CCO)Cc1ccccc1 | / | / | -6% | / | / | 21µM*
Cc1cc(C)n2nc(C(=O)OCC(=O)NNC(=O)c3ccc(Cl)cc3)nc2n1 | / | -2% | -2% | -3% | 9% | 8%
CCCOc1ccc(NC(=O)CC2C(=O)N(c3ccccc3)C(=O)N2CCC(C)C)cc1 (centres undefined) | / | / | / | / | -8% | /
Cn1nc(C(=O)NNC(=O)CCc2ccccc2Cl)c2ccccc2c1=O | / | 2% | 1% | 1% | -1% | 0%
COc1ccc(NC(=O)c2cc(-c3ccco3)on2)cc1 | ? | -1% | -6% | 18% | ? | ?
Oc1c(CN2CCOCC2)cc(COCc2ccccc2)c2cccnc12 | -105% | -18% | 18µM* | -25% | 1% | ?
O=C(OCn1ncc(Br)c(Br)c1=O)c1c(F)cccc1F | / | -36% | ? | -54% | 5% | 9.2µM*
O=C(Nc1ccc(Br)cc1)c1cnccn1 | 22% | ? | ? | 3.5µM* | ? | ?
N/C(=N\OC(=O)c1ccc(Br)cc1)c1cccc([N+](=O)[O-])c1 | / | ? | ? | 28% | 0.85µM* | ?
O=C(O)c1ccccc1C(=O)Nc1ccc(-n2nccc2C(F)(F)F)cc1 | / | 2% | 0% | -1% | ? | 12%
O=C(Nc1ccc(C(=O)c2ccc(C(=O)O)c(C(=O)O)c2)cc1)c1ccccc1 | / | 2% | -9% | 15% | 11µM* | 3%
O=C(c1csnn1)N1CCC2(CCCN(c3ccccn3)C2)CC1 | -2% | / | / | / | / | /
CCCNc1ccc(S(=O)(=O)N(C(C)C)C(C)C)cn1 | -2% | -2% | 1% | 0% | -6% | 3%
CCOc1ccc(NC(=O)c2sc3ccccc3c2Cl)cc1 | -6% | / | / | / | 0% | /
N#C/C(=C(/O)COc1ccccc1)c1nc2ccccc2s1 | 2% | -1% | -6% | -1% | 19µM* | ?
SMILES | SMN2 splice enh | NPC1 promoter act | ELG1 genotoxic | Rab9 prom act | FLuc modulator | ELG1 repair inh
Cc1nn(-c2ccccc2)c(Cl)c1/C=N/NC(=O)c1ccccc1F | / | ? | ? | 2.2µM* | 8.5µM* | ?
COc1ccc(-c2cc(OC(=O)c3cccc(C)c3)c3c(C)oc(C)c3c(=O)c2)cc1 | 33% | / | / | / | ? | /
CN(Cc1ccccc1)C(=O)c1ccc(NC(=O)Cc2cccc(NC(=O)C3CCCN(C(=O)C4CCCCC4)C3)c2)cc1 (centres undefined) | / | 2% | -4% | -2% | -10% | 15µM*
COC(=O)c1cc(=O)[nH]c(=O)[nH]1 | -1%[9.22 µM] | / | / | / | / | /
COc1ccc(C(=O)O)cc1S(=O)(=O)NCCc1ccccn1 | / | 3% | 2% | 0% | -2% | 18%
CCn1c(/C=C/c2ccc(O)c(O)c2)nc2ccccc2c1=O | / | -16% | 0% | 14% | -16% | -18%
CC1=NN(C(N)=S)C(=O)C1N=Nc1cccc(Cl)c1 (centres undefined) | / | ? | ? | ? | 17µM* | ?
COC(=O)c1ccc(NC(=O)Nc2ccc(F)cc2)cc1 | -4% | ? | 8% | ? | 11µM* | ?
Cc1ccc(-c2csc3nc(SCC(=O)N(C)C)n(Cc4ccccc4)c(=O)c23)cc1 | 8% | 0% | -10% | 0% | -1% | 21µM*
O=C(c1ccco1)N1CCN(Cc2cc(=O)c(OCc3ccc([N+](=O)[O-])cc3)co2)CC1 | / | 1% | 0% | -4% | 5% | -12%
NC(=O)C1CCN(c2nc(-c3ccccc3F)cs2)CC1 | / | 0.79µM* | ? | 0.32µM* | ? | ?
CC1CCC(NC(=O)c2cc3c(s2)CCCC3)CC1 (centres undefined) | / | ? | ? | ? | 12µM* | ?
Cc1cccc(C)c1NC(=O)CN(C)C(=O)c1cccc(S(=O)(=O)N2CCN(c3ccc(F)cc3)CC2)c1 | / | -14% | -6% | -21% | 2% | -21%
COc1ccccc1N(Cc1cc2cccc(C)c2[nH]c1=O)C(=O)c1cccc(Cl)c1 | -1% | / | / | / | -8% | /
CCOc1[nH]n(-c2ccccc2)c(=O)c1C=NCC(=O)OC | 5% | -2% | 2% | 18% | -4% | -9%
c1ccc(Nc2nc3ccccc3o2)cc1 | ? | 2µM* | 1.8µM* | 2.5µM* | 3µM* | ?
CCOc1ncccc1C(=O)Nc1ccc(C(=O)Nc2ccc(OC)cc2)cc1 | / | -5% | 3% | -4% | 3% | ?
O=C(Nc1ccc(-c2nc3ccccc3[nH]2)cc1)c1c(F)c(F)c(F)c(F)c1F | -2% | -5% | 2% | -5% | -1% | -19%
COC(=O)C1C(=O)c2c([nH]c(C(=O)OCCOC(C)C)c2C)CC1C (centres undefined) | 1% | 27% | ? | ? | 13µM* | 42%
CCOC(=O)c1ccc2[nH]c3ccccc3c2c1 | ? | 18% | 10% | ? | 19µM* | ?
COc1ccc(S(=O)(=O)Nc2cc(-c3cn4ccccc4n3)ccc2C)cc1 | 8% | / | / | / | ? | /
